Measurements taken from the supplement of paper PMC3545927.
The list shows a part of the results. The hit rate among all sequences tested is not known here.

Target: furin, P09958
Test: furin cleavage Z-score vs untreated control; higher = more cleavage, active = 3.5 or more, inactive = 1 or less, 8 variable residues between constant flanks
Outline: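 Peptides 8 residues long, fused to a cDNA oligonucleotide, were fixed to magnetic beads by the N-terminus and exposed to purified furin. The 0.01 ml reactions contained 50 mM HEPES pH 7.5 with CaCl2 and NaCl at 1:10 enzyme:substrate and ran 7.5, 15 or 30 min. For the cleavage Z-score, log counts of sequenced released DNA were compared with furin-free reactions, lowess-adjusted and scaled by median absolute deviation.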

furin, P09958, sequence (P09958 whole entry): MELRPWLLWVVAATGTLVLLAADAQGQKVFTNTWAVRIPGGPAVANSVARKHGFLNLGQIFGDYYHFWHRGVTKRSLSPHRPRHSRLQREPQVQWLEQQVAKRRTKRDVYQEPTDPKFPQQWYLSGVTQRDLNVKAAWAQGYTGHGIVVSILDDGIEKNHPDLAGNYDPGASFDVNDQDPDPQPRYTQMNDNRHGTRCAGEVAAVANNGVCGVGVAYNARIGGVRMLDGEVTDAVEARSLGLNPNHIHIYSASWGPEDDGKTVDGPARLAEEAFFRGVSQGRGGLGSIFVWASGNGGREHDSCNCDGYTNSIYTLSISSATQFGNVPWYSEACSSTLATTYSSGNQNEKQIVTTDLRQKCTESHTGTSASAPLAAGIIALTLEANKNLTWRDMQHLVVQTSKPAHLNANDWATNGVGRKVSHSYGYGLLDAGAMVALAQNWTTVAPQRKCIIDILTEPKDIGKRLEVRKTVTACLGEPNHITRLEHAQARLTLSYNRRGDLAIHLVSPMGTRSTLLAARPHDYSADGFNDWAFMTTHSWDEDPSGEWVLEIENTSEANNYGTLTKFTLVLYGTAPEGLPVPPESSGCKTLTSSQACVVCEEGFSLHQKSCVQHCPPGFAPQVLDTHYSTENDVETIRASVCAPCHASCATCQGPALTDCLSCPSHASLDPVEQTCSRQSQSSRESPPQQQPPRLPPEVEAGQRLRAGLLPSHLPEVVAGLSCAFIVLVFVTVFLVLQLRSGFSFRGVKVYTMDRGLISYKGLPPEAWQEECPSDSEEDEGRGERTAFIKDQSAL

## CAEVVTSTQVAGNASASA [HC2242]
7.5 min
  furin cleavage Z-score: 0.0534 (inactive)
15 min
  furin cleavage Z-score: -0.769 (inactive)
30 min
  furin cleavage Z-score: -0.513 (inactive)

## CAMEECSQMLAGNASASA [HC1746]
7.5 min
  furin cleavage Z-score: 0.461 (inactive)
15 min
  furin cleavage Z-score: -0.78 (inactive)
30 min
  furin cleavage Z-score: 0.807 (inactive)

## CAEVVTTTWVAGNASASA [HC156]
7.5 min
  furin cleavage Z-score: 0.967 (inactive)
15 min
  furin cleavage Z-score: 0.111 (inactive)
30 min
  furin cleavage Z-score: 0.291 (inactive)

## CAQESQKKRSAGNASASA [FS-1474]
7.5 min
  furin cleavage Z-score: -0.591 (inactive)
15 min
  furin cleavage Z-score: -0.0857 (inactive)
30 min
  furin cleavage Z-score: 0.142 (inactive)

## CASCLRHKRSAGNASASA [FS-716]
7.5 min
  furin cleavage Z-score: 4.23 (active)
15 min
  furin cleavage Z-score: 3.94 (active)
30 min
  furin cleavage Z-score: 4 (active)

## CAIERRKKRSAGNASASA [FS-1341]
7.5 min
  furin cleavage Z-score: 11.5 (active)
15 min
  furin cleavage Z-score: 11.5 (active)
30 min
  furin cleavage Z-score: 10.3 (active)

## CATEKRKKRSAGNASASA [FS-879]
7.5 min
  furin cleavage Z-score: 10.8 (active)
15 min
  furin cleavage Z-score: 10.5 (active)
30 min
  furin cleavage Z-score: 9.01 (active)

## CASCLTVPASAGNASASA [HC252]
7.5 min
  furin cleavage Z-score: -0.0568 (inactive)
15 min
  furin cleavage Z-score: -0.538 (inactive)
30 min
  furin cleavage Z-score: -1.9 (inactive)

## CAINFRDKRSAGNASASA [FS-667]
7.5 min
  furin cleavage Z-score: 10.5 (active)
15 min
  furin cleavage Z-score: 11.5 (active)
30 min
  furin cleavage Z-score: 8.52 (active)

## CAMEECSKHLAGNASASA [HC1734]
7.5 min
  furin cleavage Z-score: 0.481 (inactive)
15 min
  furin cleavage Z-score: 1.71
30 min
  furin cleavage Z-score: -0.626 (inactive)

## CAVVCCLMSYAGNASASA [HC104]
7.5 min
  furin cleavage Z-score: -0.57 (inactive)
15 min
  furin cleavage Z-score: -0.101 (inactive)
30 min
  furin cleavage Z-score: -0.447 (inactive)

## CAEPVVCCSMAGNASASA [HC2139]
7.5 min
  furin cleavage Z-score: 0.036 (inactive)
15 min
  furin cleavage Z-score: -1.42 (inactive)
30 min
  furin cleavage Z-score: 1.07

## CAVLDSHYQDAGNASASA [HC1400]
7.5 min
  furin cleavage Z-score: -0.288 (inactive)
15 min
  furin cleavage Z-score: -1.98 (inactive)
30 min
  furin cleavage Z-score: 0.522 (inactive)

## CAIERVHKRSAGNASASA [FS-1342]
7.5 min
  furin cleavage Z-score: 6.81 (active)
15 min
  furin cleavage Z-score: 7.58 (active)
30 min
  furin cleavage Z-score: 7.96 (active)

## CASDDRLCRSAGNASASA [FS-1484]
7.5 min
  furin cleavage Z-score: -0.386 (inactive)
15 min
  furin cleavage Z-score: 0.196 (inactive)
30 min
  furin cleavage Z-score: -1 (inactive)

## CATEHRVCRSAGNASASA [FS-508]
7.5 min
  furin cleavage Z-score: 3.96 (active)
15 min
  furin cleavage Z-score: 5.27 (active)
30 min
  furin cleavage Z-score: 4.89 (active)

## CAEYVEIRQVAGNASASA [HC1205]
7.5 min
  furin cleavage Z-score: -0.199 (inactive)
15 min
  furin cleavage Z-score: -0.194 (inactive)
30 min
  furin cleavage Z-score: 1.29

## CARPEKSVNKAGNASASA [FS-1759]
7.5 min
  furin cleavage Z-score: -1.61 (inactive)
15 min
  furin cleavage Z-score: 0.261 (inactive)
30 min
  furin cleavage Z-score: -0.528 (inactive)

## CARAARGTSPAGNASASA [FS-2633]
7.5 min
  furin cleavage Z-score: -0.591 (inactive)
15 min
  furin cleavage Z-score: -1.01 (inactive)
30 min
  furin cleavage Z-score: 1.21

## CARTARAWGKAGNASASA [FS-3102]
7.5 min
  furin cleavage Z-score: -0.427 (inactive)
15 min
  furin cleavage Z-score: 0.174 (inactive)
30 min
  furin cleavage Z-score: 1.29

## CARTARAVSPAGNASASA [FS-2611]
7.5 min
  furin cleavage Z-score: 5.89 (active)
15 min
  furin cleavage Z-score: 8.14 (active)
30 min
  furin cleavage Z-score: 7.16 (active)

## CARFARHVSPAGNASASA [FS-2138]
7.5 min
  furin cleavage Z-score: 10.5 (active)
15 min
  furin cleavage Z-score: 9.18 (active)
30 min
  furin cleavage Z-score: 9.56 (active)

## CARTARSEEDAGNASASA [FS-3103]
7.5 min
  furin cleavage Z-score: -1.19 (inactive)
15 min
  furin cleavage Z-score: -0.787 (inactive)
30 min
  furin cleavage Z-score: 0.992 (inactive)

## CAFTAAVTSPAGNASASA [HC1057]
7.5 min
  furin cleavage Z-score: -0.794 (inactive)
15 min
  furin cleavage Z-score: -0.905 (inactive)
30 min
  furin cleavage Z-score: -0.554 (inactive)

## CARTARSTNKAGNASASA [FS-2094]
7.5 min
  furin cleavage Z-score: 5.26 (active)
15 min
  furin cleavage Z-score: 7.87 (active)
30 min
  furin cleavage Z-score: 5.51 (active)

## CALKAKLMPQAGNASASA [HC1158]
7.5 min
  furin cleavage Z-score: 1.55
15 min
  furin cleavage Z-score: 0.58 (inactive)
30 min
  furin cleavage Z-score: -1.58 (inactive)

## CAVVCGSMSYAGNASASA [HC82]
7.5 min
  furin cleavage Z-score: -0.0603 (inactive)
15 min
  furin cleavage Z-score: -1.58 (inactive)
30 min
  furin cleavage Z-score: 0.38 (inactive)

## CALRDYIPRIAGNASASA [FS-1464]
7.5 min
  furin cleavage Z-score: -0.691 (inactive)
15 min
  furin cleavage Z-score: -1.05 (inactive)
30 min
  furin cleavage Z-score: -0.313 (inactive)

## CARFHRACRLAGNASASA [FS-1257]
7.5 min
  furin cleavage Z-score: -0.645 (inactive)
15 min
  furin cleavage Z-score: -0.00567 (inactive)
30 min
  furin cleavage Z-score: -0.322 (inactive)

## CALRYRHKRLAGNASASA [FS-1542]
7.5 min
  furin cleavage Z-score: 9.71 (active)
15 min
  furin cleavage Z-score: 11.6 (active)
30 min
  furin cleavage Z-score: 9.65 (active)

## CALRYRHKRIAGNASASA [FS-1541]
7.5 min
  furin cleavage Z-score: 6.08 (active)
15 min
  furin cleavage Z-score: 8.2 (active)
30 min
  furin cleavage Z-score: 8.94 (active)
